In assay [1] the target is human Adrenergic, Alpha 2A Receptor (Adra2A), ADRA2A (gene 150) (UniProt P08913). As to the kind of experiment: NVS_GPCR_hAdra2A: NovaScreen (NVS) G Protein-Coupled Receptor Assay for human Adrenergic, Alpha 2A Receptor (Adra2A) (AID 2283257). An outline of the steps: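 Displacement of a specific radioligand from HT29 membrane protein was counted by filter scintillation after 1 h. Compounds were screened in duplicate at 25 uM, and actives were retested in concentration series. Fitting was positive-direction against DMSO.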

Assay [2] concerns the target human Adrenergic, Alpha 2c Receptor (Adra2C), ADRA2C (gene 152) (UniProt P18825). As to the kind of experiment: NVS_GPCR_hAdra2C: NovaScreen (NVS) G Protein-Coupled Receptor Assay for human Adrenergic, Alpha 2c Receptor (Adra2C) (AID 2283259). The method in brief:
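Screened first in duplicate at 25 uM, with actives then run as concentration series. Membranes from Sf9 cells were exposed for 1 h, and displacement of radioligand was counted after filtration, using DMSO as baseline.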

In assay [3] the target is human Muscarinic, M4 Receptor, CHRM4 (gene 1132) (UniProt P08173). As to the kind of experiment: NVS_GPCR_hM4: NovaScreen (NVS) G Protein-Coupled Receptor Assay for human Muscarinic, M4 Receptor (AID 2283274). An outline of the steps:
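Filter-based scintillation counting of radioligand bound to CHO-expressed human M4 preparations after 1 h; loss of signal fitted versus DMSO. Initial duplicate testing at 25 uM, concentration-response follow-up for actives.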

Assay [4] deals with Muscarinic acetylcholine receptor M5 (Homo sapiens) (UniProt P08912). Kind of assay: NVS_GPCR_hM5: NovaScreen (NVS) G Protein-Coupled Receptor Assay for human Muscarinic, M5 Receptor (AID 2283275). The method in brief: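 Chemicals passing a primary duplicate screen at 25 uM were run as singleton concentration series, maximum 50 uM. Displacement of a specific radioligand from CHO-extracted receptor was read by filter scintillation after 1 h, relative to DMSO.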

Assay [5] concerns the target D(1A) dopamine receptor (Homo sapiens) (UniProt P21728). Kind of assay: NVS_GPCR_hDRD1: NovaScreen (NVS) G Protein-Coupled Receptor Assay for human Dopamine Receptor D1 (DRD1) (AID 2283269). An outline of the steps:
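HEK293-derived receptor preparation; radioligand competitive displacement; 1 h; filtration + scintillation counting. DMSO = negative control/baseline. Primary: 25 uM, duplicate; secondary: concentration–response for actives.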

Assay [6] addresses human Endothelin Receptor Type A (ETA), EDNRA (gene 1909) (UniProt P25101). Kind of assay: NVS_GPCR_hETA: NovaScreen (NVS) G Protein-Coupled Receptor Assay for human Endothelin Receptor Type A (ETA) (AID 2283265). The method in brief: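 Binding of radioligand to membrane protein extracted from SH-SY5Y cells was read by filtration and scintillation after 3 h. Compounds were screened at 25 uM in duplicate, with hits followed up in singleton concentration series to 50 uM.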

The target in assay [7] is human Dopamine Receptor D2 (DRD2), DRD2 (gene 1813) (UniProt P14416). As to the kind of experiment: NVS_GPCR_hDRD2s: NovaScreen (NVS) G Protein-Coupled Receptor Assay for human Dopamine Receptor D2 (DRD2) (AID 2283266). The method in brief:
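Test compound (25 uM, duplicate in the primary screen; concentration series at follow-up) competed with radioligand for human DRD2 in CHO-derived membrane protein. Filter-based scintillation counting was done 1.5 hours after dosing, with loss of signal analysed against DMSO.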

Assay [8] has as its target Muscarinic acetylcholine receptor M2 (Homo sapiens) (UniProt P08172). As to the kind of experiment: NVS_GPCR_hM2: NovaScreen (NVS) G Protein-Coupled Receptor Assay for human Muscarinic, M2 Receptor (AID 2283273). An outline of the steps:
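Filter-based radiodetection read bound radioligand 1 h after dosing CHO-derived membrane protein. Single-concentration duplicates (25 uM) first, then concentration-response for actives; signal loss versus DMSO scored.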

Assay [9] deals with human Histamine 1 Receptor (H1), HRH1 (gene 3269) (UniProt P35367). As to the kind of experiment: NVS_GPCR_hH1: NovaScreen (NVS) G Protein-Coupled Receptor Assay for human Histamine 1 Receptor (H1) (AID 2283268). The method in brief:
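Filter-based scintillation detection of radioligand binding to human H1, 1 h incubation; chemicals screened in duplicate at 25 uM, then concentration-response; signal loss relative to DMSO taken as activity.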

For assay [10], the target named is Muscarinic acetylcholine receptor M1 (Homo sapiens) (UniProt P11229). As to the kind of experiment: NVS_GPCR_hM1: NovaScreen (NVS) G Protein-Coupled Receptor Assay for human Muscarinic, M1 Receptor (AID 2283270). The method in brief: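 Actives from a duplicate 25 uM single-point screen were retested in concentration series. Binding measured as displacement of a radioligand from CHO-derived receptor preparation, 1 h incubation, filtration and scintillation counting, analysed as signal loss against DMSO.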

The target in assay [11] is human Leukotriene B4 Receptor 1 (LTB4-BLT1), LTB4R (gene 1241) (UniProt Q15722). As to the kind of experiment: NVS_GPCR_hLTB4_BLT1: NovaScreen (NVS) G Protein-Coupled Receptor Assay for human Leukotriene B4 Receptor 1 (LTB4-BLT1) (AID 2283271). An outline of the steps:
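Cell-free human neutrophil receptor preparation, 1 h exposure, radioligand binding read by filter scintillation counting. Single 25 uM duplicate screen, then concentration series topping at 50 uM; binding loss scored against DMSO baseline.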

Assay [12] addresses Muscarinic acetylcholine receptor M3 (Homo sapiens) (UniProt P20309). Kind of assay: NVS_GPCR_hM3: NovaScreen (NVS) G Protein-Coupled Receptor Assay for human Muscarinic, M3 Receptor (AID 2283272). An outline of the steps: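 Radioligand displacement binding on human M3 receptor in CHO-derived membranes, 1 h incubation, filter-based scintillation counting. Primary screen in duplicate at 25 uM; actives followed up in concentration series; loss of signal versus DMSO.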

The target in assay [13] is human Adenosine A2a Receptor (AdoRA2a), ADORA2A (gene 135) (UniProt P29274). Kind of assay: NVS_GPCR_hAdoRA2a: NovaScreen (NVS) G Protein-Coupled Receptor Assay for human Adenosine A2a Receptor (AdoRA2a) (AID 2283256). The method in brief: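 HEK293-derived receptor preparation, radioligand displacement, 1.5 h, filtration + scintillation read. Loss of bound signal scored vs DMSO. Single-point 25 uM in duplicate first, then concentration-response for actives.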

Assay [14] concerns the target human Adrenergic, Beta 1 Receptor (Adrb1), ADRB1 (gene 153) (UniProt P08588). Kind of assay: NVS_GPCR_hAdrb1: NovaScreen (NVS) G Protein-Coupled Receptor Assay for human Adrenergic, Beta 1 Receptor (Adrb1) (AID 2283258). The method in brief: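 Membranes/protein extracted from human neuroepithelioma cells, radioligand competition binding read by filtration and scintillation 2 h post-dose. Single 25 uM duplicate screen, then concentration-response follow-up; DMSO as negative control.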

The target of assay [15] is Beta-2 adrenergic receptor (Homo sapiens) (UniProt P07550). Kind of assay: NVS_GPCR_hAdrb2: NovaScreen (NVS) G Protein-Coupled Receptor Assay for human Adrenergic, Beta 2 Receptor (Adrb2) (AID 2283261). An outline of the steps:
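Compounds screened in duplicate at 25 uM, then actives in concentration series. Human beta-2 receptor from CHO material, cell-free; radioligand displacement after 1 h measured by filtration and scintillation against DMSO baseline.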

Assay [16] addresses human Dopamine Receptor D4.4 (DRD4.4), DRD4 (gene 1815) (UniProt P21917). Kind of assay: NVS_GPCR_hDRD4.4: NovaScreen (NVS) G Protein-Coupled Receptor Assay for human Dopamine Receptor D4.4 (DRD4.4) (AID 2283264). The method in brief:
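Filter-binding assay with a tritiated or iodinated ligand, cell-free receptor prepared from CHO, 1 hour. Loss of bound radioactivity versus DMSO; single 25 uM duplicate screen, then concentration-response for actives.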

Assay [17] deals with human Endothelin Receptor Type B (ETB), EDNRB (gene 1910) (UniProt P24530). As to the kind of experiment: NVS_GPCR_hETB: NovaScreen (NVS) G Protein-Coupled Receptor Assay for human Endothelin Receptor Type B (ETB) (AID 2283267). The method in brief: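 Filter-based scintillation readout of radioligand displacement, 4 h, using membranes from human astrocytoma cells. Actives from a 25 uM duplicate screen were retested in concentration-response (top 50 uM) relative to DMSO baseline.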

Records with an inconclusive call do not appear. Calls of active or inactive are those of the source. Rule for the calls: active = hit-call score of the fitted dose curve at least 0.9, where 1 is the maximum; inconclusive = response in the unintended direction; inactive = score below 0.9.

Sequence of human Adrenergic, Alpha 2c Receptor (Adra2C), ADRA2C (gene 152) (P18825 whole entry, looked up): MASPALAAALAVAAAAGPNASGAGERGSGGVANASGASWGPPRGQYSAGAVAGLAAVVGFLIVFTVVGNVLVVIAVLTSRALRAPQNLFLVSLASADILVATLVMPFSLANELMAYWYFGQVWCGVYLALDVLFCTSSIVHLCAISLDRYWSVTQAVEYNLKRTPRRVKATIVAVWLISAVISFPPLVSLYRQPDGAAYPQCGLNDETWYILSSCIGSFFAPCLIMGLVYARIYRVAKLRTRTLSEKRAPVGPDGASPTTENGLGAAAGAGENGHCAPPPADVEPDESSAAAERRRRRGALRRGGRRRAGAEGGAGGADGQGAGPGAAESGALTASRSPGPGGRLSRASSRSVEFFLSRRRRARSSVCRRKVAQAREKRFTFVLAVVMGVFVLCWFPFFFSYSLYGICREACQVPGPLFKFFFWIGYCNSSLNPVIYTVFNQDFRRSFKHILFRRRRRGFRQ
Sequence of D(1A) dopamine receptor (Homo sapiens) (P21728 whole entry, looked up): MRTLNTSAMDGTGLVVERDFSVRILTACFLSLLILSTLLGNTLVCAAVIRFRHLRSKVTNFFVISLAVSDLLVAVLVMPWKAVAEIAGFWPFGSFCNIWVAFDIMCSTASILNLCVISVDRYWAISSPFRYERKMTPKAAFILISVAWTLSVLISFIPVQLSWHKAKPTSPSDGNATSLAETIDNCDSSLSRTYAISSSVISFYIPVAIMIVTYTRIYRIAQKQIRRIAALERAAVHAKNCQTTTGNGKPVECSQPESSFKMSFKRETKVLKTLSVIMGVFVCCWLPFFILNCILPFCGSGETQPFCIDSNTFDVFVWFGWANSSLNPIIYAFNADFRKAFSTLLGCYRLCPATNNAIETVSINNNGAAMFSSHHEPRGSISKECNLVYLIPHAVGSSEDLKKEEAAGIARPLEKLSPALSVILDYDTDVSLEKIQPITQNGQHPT
Sequence of human Adrenergic, Alpha 2A Receptor (Adra2A), ADRA2A (gene 150) (P08913 whole entry, looked up): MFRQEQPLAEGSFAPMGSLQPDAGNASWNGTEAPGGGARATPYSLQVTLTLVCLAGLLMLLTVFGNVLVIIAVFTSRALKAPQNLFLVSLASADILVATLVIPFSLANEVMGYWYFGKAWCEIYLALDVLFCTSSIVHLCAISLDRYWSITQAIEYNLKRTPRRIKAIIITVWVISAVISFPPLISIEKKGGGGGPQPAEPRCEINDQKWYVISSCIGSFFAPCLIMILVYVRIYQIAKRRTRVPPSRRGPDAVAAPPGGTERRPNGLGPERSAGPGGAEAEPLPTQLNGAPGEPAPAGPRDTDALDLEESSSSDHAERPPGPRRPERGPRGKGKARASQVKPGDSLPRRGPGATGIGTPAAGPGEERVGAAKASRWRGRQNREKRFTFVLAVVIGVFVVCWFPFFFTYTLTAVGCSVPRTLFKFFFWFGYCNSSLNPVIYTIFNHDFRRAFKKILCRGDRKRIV
Sequence of Muscarinic acetylcholine receptor M3 (Homo sapiens) (P20309 whole entry, looked up): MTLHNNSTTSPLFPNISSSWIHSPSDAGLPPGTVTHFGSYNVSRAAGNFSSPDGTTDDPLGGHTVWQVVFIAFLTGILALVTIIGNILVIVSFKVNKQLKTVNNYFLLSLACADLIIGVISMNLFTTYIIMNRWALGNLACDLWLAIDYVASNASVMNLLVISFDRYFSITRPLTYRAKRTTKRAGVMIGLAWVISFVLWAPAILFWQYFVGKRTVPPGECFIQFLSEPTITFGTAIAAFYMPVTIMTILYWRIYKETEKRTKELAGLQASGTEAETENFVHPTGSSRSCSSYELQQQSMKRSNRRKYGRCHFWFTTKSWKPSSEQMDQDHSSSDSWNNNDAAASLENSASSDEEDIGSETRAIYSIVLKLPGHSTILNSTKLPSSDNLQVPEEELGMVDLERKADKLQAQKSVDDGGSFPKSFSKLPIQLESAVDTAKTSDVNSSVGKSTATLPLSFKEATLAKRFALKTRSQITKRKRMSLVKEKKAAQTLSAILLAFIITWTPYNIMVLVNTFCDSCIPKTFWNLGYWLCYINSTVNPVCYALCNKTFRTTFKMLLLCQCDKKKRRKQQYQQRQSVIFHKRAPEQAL
Sequence of Muscarinic acetylcholine receptor M2 (Homo sapiens) (P08172 whole entry, looked up): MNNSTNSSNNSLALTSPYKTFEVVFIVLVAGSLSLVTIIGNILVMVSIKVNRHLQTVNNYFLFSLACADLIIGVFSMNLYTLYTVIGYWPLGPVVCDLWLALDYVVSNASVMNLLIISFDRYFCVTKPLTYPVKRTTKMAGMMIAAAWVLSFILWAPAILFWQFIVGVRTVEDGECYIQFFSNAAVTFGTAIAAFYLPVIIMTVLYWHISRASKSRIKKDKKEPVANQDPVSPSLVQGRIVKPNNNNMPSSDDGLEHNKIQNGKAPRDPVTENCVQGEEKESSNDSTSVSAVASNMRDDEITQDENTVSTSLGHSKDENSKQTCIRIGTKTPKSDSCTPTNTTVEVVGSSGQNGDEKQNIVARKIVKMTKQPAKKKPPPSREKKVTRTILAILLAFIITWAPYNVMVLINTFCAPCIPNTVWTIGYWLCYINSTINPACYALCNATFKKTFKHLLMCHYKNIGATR
Sequence of Muscarinic acetylcholine receptor M5 (Homo sapiens) (P08912 whole entry, looked up): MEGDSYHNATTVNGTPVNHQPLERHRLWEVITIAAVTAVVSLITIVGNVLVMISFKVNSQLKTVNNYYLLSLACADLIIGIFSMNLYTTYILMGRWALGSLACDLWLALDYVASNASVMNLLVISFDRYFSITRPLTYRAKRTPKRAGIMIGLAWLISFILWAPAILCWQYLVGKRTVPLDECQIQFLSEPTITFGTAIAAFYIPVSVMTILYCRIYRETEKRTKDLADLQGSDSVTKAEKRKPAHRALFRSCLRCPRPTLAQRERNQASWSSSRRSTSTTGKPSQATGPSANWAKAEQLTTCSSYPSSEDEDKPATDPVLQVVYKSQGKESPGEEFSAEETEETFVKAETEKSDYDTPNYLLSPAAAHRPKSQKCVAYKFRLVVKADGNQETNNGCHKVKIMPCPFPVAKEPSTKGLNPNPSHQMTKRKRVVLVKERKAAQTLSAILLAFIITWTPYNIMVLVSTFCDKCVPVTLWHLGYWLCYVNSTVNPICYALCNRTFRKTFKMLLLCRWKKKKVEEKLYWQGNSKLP
Sequence of human Dopamine Receptor D2 (DRD2), DRD2 (gene 1813) (P14416 whole entry, looked up): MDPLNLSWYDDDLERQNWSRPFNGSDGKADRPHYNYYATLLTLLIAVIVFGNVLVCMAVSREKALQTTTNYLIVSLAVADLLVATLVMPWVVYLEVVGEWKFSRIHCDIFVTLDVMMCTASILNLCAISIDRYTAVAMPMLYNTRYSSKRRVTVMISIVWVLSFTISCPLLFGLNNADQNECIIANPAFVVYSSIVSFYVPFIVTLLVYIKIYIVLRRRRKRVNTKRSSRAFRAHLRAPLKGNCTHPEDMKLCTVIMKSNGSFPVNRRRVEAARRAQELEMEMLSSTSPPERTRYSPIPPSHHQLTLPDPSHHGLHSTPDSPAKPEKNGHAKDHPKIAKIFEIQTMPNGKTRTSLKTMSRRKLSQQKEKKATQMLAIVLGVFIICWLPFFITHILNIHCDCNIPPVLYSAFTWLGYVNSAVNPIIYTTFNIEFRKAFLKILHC
Sequence of human Muscarinic, M4 Receptor, CHRM4 (gene 1132) (P08173 whole entry, looked up): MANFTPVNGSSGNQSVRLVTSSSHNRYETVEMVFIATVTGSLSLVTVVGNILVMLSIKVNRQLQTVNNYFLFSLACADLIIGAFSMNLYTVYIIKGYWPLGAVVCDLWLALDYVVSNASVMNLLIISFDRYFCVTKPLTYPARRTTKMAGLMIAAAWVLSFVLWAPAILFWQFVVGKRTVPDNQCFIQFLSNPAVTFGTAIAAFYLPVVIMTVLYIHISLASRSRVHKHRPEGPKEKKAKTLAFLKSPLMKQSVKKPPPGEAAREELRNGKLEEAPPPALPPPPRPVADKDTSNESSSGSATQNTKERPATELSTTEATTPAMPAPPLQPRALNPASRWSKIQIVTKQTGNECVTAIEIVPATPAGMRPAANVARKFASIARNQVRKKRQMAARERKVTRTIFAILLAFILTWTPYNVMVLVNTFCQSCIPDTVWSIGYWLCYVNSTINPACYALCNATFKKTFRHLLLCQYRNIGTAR
Sequence of human Histamine 1 Receptor (H1), HRH1 (gene 3269) (P35367 whole entry, looked up): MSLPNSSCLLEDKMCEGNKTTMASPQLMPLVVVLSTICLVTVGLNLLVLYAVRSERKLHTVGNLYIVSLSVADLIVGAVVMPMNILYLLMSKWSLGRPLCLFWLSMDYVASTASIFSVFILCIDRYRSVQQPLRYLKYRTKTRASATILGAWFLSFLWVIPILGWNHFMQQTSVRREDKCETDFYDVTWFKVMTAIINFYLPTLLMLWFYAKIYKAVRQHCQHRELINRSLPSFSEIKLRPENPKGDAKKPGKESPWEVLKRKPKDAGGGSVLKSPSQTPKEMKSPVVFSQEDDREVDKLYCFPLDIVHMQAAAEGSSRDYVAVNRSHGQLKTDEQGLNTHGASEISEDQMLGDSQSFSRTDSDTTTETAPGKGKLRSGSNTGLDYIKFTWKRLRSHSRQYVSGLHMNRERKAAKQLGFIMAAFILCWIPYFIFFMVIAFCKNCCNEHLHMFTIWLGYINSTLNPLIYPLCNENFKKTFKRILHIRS
Sequence of human Endothelin Receptor Type A (ETA), EDNRA (gene 1909) (P25101 whole entry, looked up): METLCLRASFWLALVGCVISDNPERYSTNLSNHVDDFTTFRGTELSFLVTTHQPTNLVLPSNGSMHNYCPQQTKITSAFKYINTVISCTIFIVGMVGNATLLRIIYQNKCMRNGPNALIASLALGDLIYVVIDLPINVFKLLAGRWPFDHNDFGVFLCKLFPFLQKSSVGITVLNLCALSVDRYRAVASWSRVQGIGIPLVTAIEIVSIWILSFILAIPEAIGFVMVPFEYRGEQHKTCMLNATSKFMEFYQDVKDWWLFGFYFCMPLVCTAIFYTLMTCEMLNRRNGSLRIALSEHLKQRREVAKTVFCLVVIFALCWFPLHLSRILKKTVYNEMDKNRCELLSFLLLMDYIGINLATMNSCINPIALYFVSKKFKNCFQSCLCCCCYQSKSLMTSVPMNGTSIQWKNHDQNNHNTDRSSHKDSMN

Usually AC50 stands for the concentration at which the activity in the assay is half-maximal. Take `COCCOc1cc2cc(C(=O)NC3CCN(C(C)C)CC3)n(CC(=O)Nc3ccc(Cl)cn3)c2cn1`: the concentration at half-maximal activity (AC50) in assay [1] was 9.81 µM (active); in assay [2] it was 6.54 µM (active). Further, the call in assay [3] and in [4] was inactive.
Take `O=C(OC[C@H]1O[C@@H](OC(=O)c2cc(O)c(O)c(OC(=O)c3cc(O)c(O)c(O)c3)c2)[C@H](OC(=O)c2cc(O)c(O)c(OC(=O)c3cc(O)c(O)c(O)c3)c2)[C@@H](OC(=O)c2cc(O)c(O)c(OC(=O)c3cc(O)c(O)c(O)c3)c2)[C@@H]1OC(=O)c1cc(O)c(O)c(OC(=O)c2cc(O)c(O)c(O)c2)c1)c1cc(O)c(O)c(OC(=O)c2cc(O)c(O)c(O)c2)c1`: the result in assay [2] and in assay [5] was inactive.
Regarding `O=C1CCCCCN1`, in assay [6], the compound was called inactive.
For `CNS(=O)(=O)c1cc(C(=O)N2CCC(CCN3C4CCC3CC(n3c(C)nc5ccccc53)C4)(c3cccc(F)c3)CC2)c(Cl)cc1F` (stereo unspecified), the concentration at half-maximal activity (AC50) was 8.72 µM (active) in assay [7], 15.8 µM (active) in assay [5] and 9.16 µM (active) in assay [8]. Further, in assay [4], the call was inactive.
In the case of `CCCN(C1CCN(C(=O)C2CCNCC2)CC1)[C@@H]1CCc2ccc(OC)cc2C1`, the AC50 in assay [1] is 17.4 µM (active); in [7], 18.8 µM (active); in assay [9] it was 12.1 µM (active); in [10] it was 0.00229 µM (active); in [12] it was 0.00453 µM (active); in assay [8], 0.00539 µM (active). Besides, the AC50 in assay [3] is 0.00683 µM (active); in assay [4], 0.0807 µM (active). The call in [11] was inactive.
In the case of `Nc1ccc(Nc2ccccc2)cc1`, the AC50 is 9.06 µM (active) in assay [1]; 6.53 µM (active) in [6]; 17.6 µM (active) in assay [5]; 25 µM (active) in assay [12]; 25 µM (active) in assay [8]; 16.6 µM (active) in [3]. Also, in assay [4], the call was inactive.
For the compound `Cc1[nH]cnc1C[C@H]1CCc2c(C)c3ccccc3n2C1=O`, the half-maximal activity concentration (AC50) in assay [13] was 22.2 µM (active); in assay [1], 0.56 µM (active); in [14] it was 1.04 µM (active); in assay [2] it was 5.39 µM (active); in assay [15] it was 1.39 µM (active); in assay [16] it was 18.4 µM (active). For the same compound, the AC50 in [7] is 0.979 µM (active); in assay [9], 4.88 µM (active); in assay [12], 15.5 µM (active); in assay [4], 11.9 µM (active). Besides, the compound was classed as inactive in assay [17], in [10], in assay [11] and in assay [3].
